This note sets out measurements from PubChem BioAssay (NCI).

Holding throughout (assay): NCI-60 one-dose screen, 48 h (100 = growth as untreated, 0 = no growth, -100 = all killed)
In one assay the test system is SK-MEL-2 melanoma. Particulars: 10 µM.
Another assay deals with EKVX NSCLC. Particulars: 10 µM.
For a further assay, the system named is SN12C renal. Particulars: 10 µM.
The test system of a further assay is TK-10 renal. The conditions noted are these: 10 µM unless noted.
In the next assay the test system is ACHN renal. The conditions noted are these: 10 µM.
For a further assay, the system named is CAKI-1 renal. Particulars: 10 µM.
The next assay deals with A498 renal. Particulars: 10 µM.
Another assay deals with CCRF-CEM leukemia. Particulars: 10 µM.
In another assay the test system is MOLT-4 leukemia. The conditions noted are these: 10 µM.
In the next assay the test system is RPMI-8226 leukemia. The conditions noted are these: 10 µM.
The next assay concerns OVCAR-8 ovarian. The conditions noted are these: 10 µM.
A further assay deals with OVCAR-5 ovarian. The conditions noted are these: 10 µM.
For a further assay, the system named is OVCAR-4 ovarian. The conditions noted are these: 10 µM.
The next assay deals with SK-OV-3 ovarian. The conditions noted are these: 10 µM.
Another assay relates to IGROV1 ovarian. The conditions noted are these: 10 µM.
The next assay deals with OVCAR-3 ovarian. The conditions noted are these: 10 µM.
The subject of another assay is HS 578T breast. The conditions noted are these: 10 µM.
Another assay concerns NCI/ADR-RES ovarian. The conditions noted are these: 10 µM.
The test system of another assay is SR leukemia. Particulars: 10 µM.

This is part of a sample that, as a whole, favours compounds with a hit. Of some 83,000 tested, about 20% had one in any assay.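 Testing used 96-well plates and a 48-hour single-concentration exposure. Example: -40 means 40% of the starting cells died.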 A number with no mark means an inactive call. Active and inactive are the calls of the source. Rule for the calls: active = growth percent below 10; inactive = the rest.

With `O=[N+]([O-])c1ccc(-c2noc(-c3cccs3)n2)cc1`, the growth with SK-MEL-2 melanoma is 106%; in the assay with EKVX NSCLC, 66.1%; with SN12C renal it was 83.5%; in the assay with TK-10 renal, 101%; with ACHN renal, 60.2%; in the assay with CAKI-1 renal, 77.8%. The growth with A498 renal is 88.6%; with CCRF-CEM leukemia, 93.6%; in the assay on MOLT-4 leukemia, 81.5%; in the assay with RPMI-8226 leukemia, 96.5%; in the assay with OVCAR-8 ovarian it was 86.6%; in the assay on OVCAR-5 ovarian, 98.5%. Further, the growth in the assay with OVCAR-4 ovarian was 71.6%; with SK-OV-3 ovarian, 95.2%; with IGROV1 ovarian, 96%; with OVCAR-3 ovarian, 106%; in the assay on HS 578T breast it was 60.3%; in the assay with NCI/ADR-RES ovarian, 82.4%.

Take `O=C(Cc1nc2ccc([N+](=O)[O-])cc2nc1CC(=O)c1cccnc1)c1cccnc1`: the growth is 113% in the assay with SK-MEL-2 melanoma; 63.2% with EKVX NSCLC; 56.2% with SN12C renal; 75.5% in the assay on TK-10 renal; 54.1% with ACHN renal; 81.5% in the assay with CAKI-1 renal. Moreover, the growth with A498 renal is 86.9%; in the assay on CCRF-CEM leukemia it was 48.7%; in the assay on MOLT-4 leukemia, 80.8%; with RPMI-8226 leukemia, 94.5%; in the assay on OVCAR-8 ovarian it was 31.2%; in the assay on OVCAR-5 ovarian, 101%. The growth was 57.7% with OVCAR-4 ovarian; 47.9% in the assay with SK-OV-3 ovarian; 73.9% with IGROV1 ovarian; 65.1% in the assay on OVCAR-3 ovarian; 7.13% (active) with HS 578T breast; 30.4% in the assay on NCI/ADR-RES ovarian.

Take `OCCN1CCOCC1`: the growth is 107% in the assay on SK-MEL-2 melanoma; 116% with EKVX NSCLC; 97.5% with SN12C renal; 106% with TK-10 renal; 101% in the assay with ACHN renal; 132% with CAKI-1 renal. For the same molecule, the growth was 106% in the assay with A498 renal; 108% with CCRF-CEM leukemia; 104% in the assay on MOLT-4 leukemia; 104% with SR leukemia; 107% with RPMI-8226 leukemia; 110% with OVCAR-8 ovarian. In addition, the growth in the assay on OVCAR-5 ovarian was 101%; with OVCAR-4 ovarian it was 110%; with SK-OV-3 ovarian, 109%; in the assay on IGROV1 ovarian, 117%; in the assay on OVCAR-3 ovarian it was 122%; in the assay on HS 578T breast it was 106%. Further, the growth with NCI/ADR-RES ovarian was 116%.

For the molecule `C[C@]12CC[C@@H]3c4ccc(OCC(=O)O)cc4CC[C@H]3[C@@H]1CCC2=O`, the growth in the assay on SK-MEL-2 melanoma was 105%; with EKVX NSCLC, 117%; in the assay with SN12C renal, 102%; in the assay with TK-10 renal, 103%; with ACHN renal, 96.9%; in the assay with CAKI-1 renal, 113%. Moreover, the growth with A498 renal is 78.1%; in the assay with CCRF-CEM leukemia it was 116%; with MOLT-4 leukemia, 86.2%; with SR leukemia, 88.5%; in the assay on RPMI-8226 leukemia, 121%; in the assay with OVCAR-8 ovarian, 109%. Also, the growth in the assay on OVCAR-5 ovarian is 107%; in the assay on OVCAR-4 ovarian, 95.8%; in the assay on SK-OV-3 ovarian, 115%; in the assay on IGROV1 ovarian, 107%; in the assay on OVCAR-3 ovarian it was 101%; in the assay on HS 578T breast it was 95.5%. Also, in the assay with NCI/ADR-RES ovarian, the growth was 96.4%.

For the molecule `O=C1NC(=O)C2C(=O)NC(=O)C1C21CCc2ccccc21` (stereo unspecified), the growth in the assay with SK-MEL-2 melanoma was 118%; in the assay on EKVX NSCLC, 90.1%; with SN12C renal it was 100%; in the assay with TK-10 renal, 145%; in the assay with ACHN renal it was 95.6%; with CAKI-1 renal, 77.7%. Besides, the growth with A498 renal is 137%; with CCRF-CEM leukemia, 78.6%; with MOLT-4 leukemia, 111%; in the assay on RPMI-8226 leukemia, 115%; in the assay with OVCAR-8 ovarian, 103%; in the assay on OVCAR-5 ovarian, 110%. Moreover, the growth in the assay on OVCAR-4 ovarian was 105%; with SK-OV-3 ovarian it was 116%; in the assay on IGROV1 ovarian, 109%; in the assay on OVCAR-3 ovarian it was 115%; in the assay with HS 578T breast, 89%; in the assay with NCI/ADR-RES ovarian, 100%.

As for `NCC(=O)CCC(=O)O`, the growth is 126% in the assay on SK-MEL-2 melanoma; 109% in the assay with EKVX NSCLC; 105% in the assay with SN12C renal; 114% with TK-10 renal; 99.2% in the assay with ACHN renal; 109% in the assay on CAKI-1 renal. Moreover, the growth with A498 renal is 110%; in the assay with CCRF-CEM leukemia, 109%; in the assay with MOLT-4 leukemia it was 108%; in the assay on RPMI-8226 leukemia, 118%; in the assay on OVCAR-8 ovarian it was 104%; with OVCAR-5 ovarian, 120%. Further, the growth with OVCAR-4 ovarian was 98%; with SK-OV-3 ovarian it was 99.8%; in the assay on IGROV1 ovarian, 112%; in the assay on OVCAR-3 ovarian, 111%; with HS 578T breast it was 108%; with NCI/ADR-RES ovarian it was 107%.

Regarding `OCC1OC(OC2C(O)C(CO)OC2(CO)OC2OC(CO)C(O)C(O)C2O)C(O)C(O)C1O` (stereo unspecified), the growth in the assay with SK-MEL-2 melanoma was 106%; in the assay on EKVX NSCLC it was 103%; in the assay on SN12C renal it was 103%; in the assay on TK-10 renal, 106%; in the assay with ACHN renal, 113%; with CAKI-1 renal, 115%. The growth in the assay on A498 renal was 94.6%; with CCRF-CEM leukemia, 88.6%; in the assay on MOLT-4 leukemia, 126%; in the assay with SR leukemia, 106%; with RPMI-8226 leukemia, 97.9%; in the assay with OVCAR-8 ovarian, 113%. Moreover, the growth is 107% in the assay on OVCAR-5 ovarian; 100% with OVCAR-4 ovarian; 108% with SK-OV-3 ovarian; 123% in the assay with IGROV1 ovarian; 121% in the assay with OVCAR-3 ovarian; 110% in the assay with HS 578T breast. Also, in the assay on NCI/ADR-RES ovarian, the growth was 107%.

Turning to `CCCC1(c2ccccc2)NC(=O)NC1=O` (stereo unspecified), the growth was 103% with SK-MEL-2 melanoma; 118% in the assay with EKVX NSCLC; 104% with SN12C renal; 95.2% in the assay with TK-10 renal; 103% in the assay on ACHN renal; 116% in the assay with CAKI-1 renal. In addition, the growth in the assay on A498 renal was 121%; in the assay on CCRF-CEM leukemia, 99.7%; with MOLT-4 leukemia, 123%; in the assay on SR leukemia, 126%; in the assay on RPMI-8226 leukemia, 101%; in the assay on OVCAR-8 ovarian it was 111%. Moreover, the growth in the assay with OVCAR-5 ovarian is 103%; with OVCAR-4 ovarian it was 104%; in the assay with SK-OV-3 ovarian, 99.7%; with IGROV1 ovarian, 128%; in the assay on OVCAR-3 ovarian, 108%; in the assay with HS 578T breast, 113%. For the same molecule, the growth in the assay with NCI/ADR-RES ovarian is 109%.

Consider `CCCCNC(=O)C(=O)NCCCC`, for which the growth in the assay on SK-MEL-2 melanoma was 123%; with EKVX NSCLC it was 95.5%; with SN12C renal, 98.8%; with TK-10 renal, 96.4%; with ACHN renal, 110%; in the assay with CAKI-1 renal it was 91.8%. Moreover, the growth in the assay with A498 renal was 114%; in the assay on CCRF-CEM leukemia, 101%; in the assay with MOLT-4 leukemia it was 129%; in the assay on RPMI-8226 leukemia it was 106%; with OVCAR-8 ovarian, 105%; in the assay with OVCAR-5 ovarian, 113%. In addition, the growth was 108% in the assay with OVCAR-4 ovarian; 123% in the assay with SK-OV-3 ovarian; 113% in the assay on IGROV1 ovarian; 108% in the assay on OVCAR-3 ovarian; 96.6% in the assay on HS 578T breast; 104% in the assay with NCI/ADR-RES ovarian.
